Data published in publication PMC4336329 (PLoS ONE, 2015).
Out of some 310,000 compounds screened, about 14,000 (4.5%) showed an effect of 50% or more. Effects have a minus sign here. The sample as a whole holds a higher share of strong results than the screen did.

These compounds were tested against human ether-à-go-go-related gene (hERG) potassium channel (human, UniProt Q12809) (assay: primary screen, population patch clamp on CHO cells stably expressing hERG; higher = less effect of the substance).
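Also: peak tail current of the secondary pulse compared with the same well before compound.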

human ether-à-go-go-related gene (hERG) potassium channel, sequence (Q12809 whole entry, looked up): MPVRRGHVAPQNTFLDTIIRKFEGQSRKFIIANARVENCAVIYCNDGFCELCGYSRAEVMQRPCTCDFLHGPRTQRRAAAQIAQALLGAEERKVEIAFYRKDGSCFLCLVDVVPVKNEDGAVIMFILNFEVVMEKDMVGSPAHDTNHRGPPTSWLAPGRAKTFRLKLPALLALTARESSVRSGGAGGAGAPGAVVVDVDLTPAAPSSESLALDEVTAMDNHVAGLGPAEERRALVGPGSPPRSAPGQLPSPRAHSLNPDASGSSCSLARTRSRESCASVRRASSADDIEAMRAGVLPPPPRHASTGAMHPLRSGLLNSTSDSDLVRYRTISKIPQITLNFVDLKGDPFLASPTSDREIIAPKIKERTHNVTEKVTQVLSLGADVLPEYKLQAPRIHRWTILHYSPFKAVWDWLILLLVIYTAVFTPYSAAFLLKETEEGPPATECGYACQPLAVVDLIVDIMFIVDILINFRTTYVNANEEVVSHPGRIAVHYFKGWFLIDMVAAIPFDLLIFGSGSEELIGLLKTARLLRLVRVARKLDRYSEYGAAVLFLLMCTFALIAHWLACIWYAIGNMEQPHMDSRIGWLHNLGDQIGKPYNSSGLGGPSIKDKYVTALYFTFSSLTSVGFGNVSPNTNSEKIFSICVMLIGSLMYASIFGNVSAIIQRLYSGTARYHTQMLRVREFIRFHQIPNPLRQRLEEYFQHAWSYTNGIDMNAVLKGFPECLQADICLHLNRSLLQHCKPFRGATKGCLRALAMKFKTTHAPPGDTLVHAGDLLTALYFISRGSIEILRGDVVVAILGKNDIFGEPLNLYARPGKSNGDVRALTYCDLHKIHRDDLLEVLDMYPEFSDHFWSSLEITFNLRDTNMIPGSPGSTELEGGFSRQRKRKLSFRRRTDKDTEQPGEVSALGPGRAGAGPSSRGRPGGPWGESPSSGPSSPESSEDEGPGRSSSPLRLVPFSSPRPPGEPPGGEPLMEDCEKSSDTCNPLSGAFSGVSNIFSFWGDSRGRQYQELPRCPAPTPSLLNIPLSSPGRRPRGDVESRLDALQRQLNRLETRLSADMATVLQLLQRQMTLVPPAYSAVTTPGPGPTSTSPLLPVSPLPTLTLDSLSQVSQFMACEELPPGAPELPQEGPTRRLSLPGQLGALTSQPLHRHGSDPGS

| SMILES | hERG current change (%, negative = inhibition) at 10uM |
| --- | --- |
| COc1ccc(-n2c(=O)c3ccccc3n(CC(=O)c3ccccc3)c2=O)cc1OC | -1.32% |
| Cc1ccc(C(=O)N2CCCCC2)cc1S(=O)(=O)N1CCOCC1 | 22% |
| CCc1ccc2nc(NC(=O)Cn3cnc4ccccc4c3=O)sc2c1 | 9.75% |
| CC1CCN(S(=O)(=O)c2cccc(C(=O)Nc3ccccc3)c2)CC1 | -9.3% |
| N#Cc1nc(-c2cccs2)oc1NCC1CCCO1 (stereo not drawn) | -10% |
| COc1ccc(NC(=O)CN2CCN(c3ccc(C)cc3C)CC2)cc1 | -60.7% |
| COCc1nnc(SCC(=O)NCc2ccccc2)n1-c1ccccc1 | -3.33% |
| CC(=O)Nc1ccc(C(=O)Nc2cccc(S(=O)(=O)NC3=NCCC3)c2)cc1 | 4.95% |
| CNC(=O)CSCCn1c(SCC(=O)NC)nc2ccccc2c1=O | 13.1% |
| CCOc1ccc(N2CC(C(=O)NCc3ccc(F)cc3)CC2=O)cc1 (stereo not drawn) | -27.3% |
| Cc1ccc2c(C(=O)N3CCN(c4ccccc4)CC3)cc(-c3cccnc3)nc2c1C | 4.03% |
| COc1ccccc1CNC(=O)COC(=O)Cc1ccc(F)cc1 | 8.81% |
| CCCNC(=O)C12CCC(C)(C(=O)O1)C2(C)C (stereo not drawn) | 17.2% |
| O=C(c1ccc(F)cc1)N1C2CCC1CC(O)(c1ccc(F)cc1)C2 (stereo not drawn) | -20.6% |
| O=C(Nc1nc2ccccc2s1)c1ccc(N2CCCCC2)c([N+](=O)[O-])c1 | 6.67% |
| COc1ccc(/C=N/N=C/c2ccc(OC)cc2)cc1 | 14% |
| CC(C)N1CCN(Cc2cccc(-n3cccn3)c2)CC1CCO (stereo not drawn) | -12.3% |
| CC(=O)c1cc(CN2CCC(n3nccc3NC(=O)c3ccccc3Cl)CC2)cs1 | -56.5% |
| CCOc1cc(C=C2C(=O)NC(=O)NC2=O)ccc1OS(=O)(=O)c1ccccc1 | -18% |
| O=C(NCCCN1CCN(c2ccc(F)cc2)CC1)Nc1ccc([N+](=O)[O-])cc1 | -73.9% |
| Cc1ccc(C)c(N2CCN(CC(=O)Nc3ccc4[nH]c(=O)[nH]c4c3)CC2)c1 | -3.56% |

| SMILES | hERG current change (%, negative = inhibition) at 10uM |
| --- | --- |
| CCOc1ccc(CNC(=S)NCc2ccc(OCC)cc2)cc1 | 15.2% |
| CC(C)n1c(N2CCN(C(=O)Nc3ccc(F)cc3F)CC2)nc2ccccc21 | -26.3% |
| COc1ccccc1OCC(=O)Nc1cc(S(=O)(=O)N2CCCCC2)ccc1N1CCCCC1 | 2.21% |
| O=C(CCO)c1ccc(O)cc1 | 10.6% |
| CCOc1ccc(C(=O)OCc2nnc(-c3cccs3)o2)cc1OC | -54.9% |
| Cc1ccc2c(c1)c(N=NC(N)=S)c(O)n2Cc1ccccc1 | -1.71% |
| Nc1ccccc1SC1CC(=O)N(c2ccc3c(c2)OCO3)C1=O (stereo not drawn) | 14.7% |
| CCCC(C)NS(=O)(=O)c1ccccc1 (stereo not drawn) | -18.4% |
| CCOC(=O)N1CCN(c2c(-c3ccccc3)c3cc(Cl)ccc3[nH]c2=O)CC1 | -11.4% |
| O=C(NCc1cccnc1)Nc1cccc(F)c1 | 7.53% |
| CCN(c1ccc(NC(=O)COC(=O)CCC(=O)c2ccc(F)cc2)cc1)C(C)C | -4.95% |
| Cc1nc2cc(NC(=O)COc3ccccc3C#N)ccc2n1-c1ccccc1 | -4.85% |
| CC(C)c1ccc2nc(NC(=O)C3CC3)sc2c1 | -55% |
| Cc1cccc2cc(CN(CCCO)C(=O)Nc3cccc(Cl)c3)c(=O)[nH]c12 | -28.4% |
| COc1ccc2[nH]c(=O)c(CN(Cc3cccnc3)C(=O)Nc3ccccc3)cc2c1 | -54.6% |
| CCn1cc([N+](=O)[O-])c(C(=O)NCc2ccc(Cl)cc2)n1 | -6.18% |
| COc1cc2c(cc1OC)CN(C(=O)c1cccc(S(=O)(=O)N(C)C)c1)CC2 | 6.05% |
| Cc1nc(N2CCN(C(=O)COc3ccccc3)CC2)c2c(C)c(C)sc2n1.Cl | -69.3% |
| COc1ccc(-n2c(N)c(C(=O)NCc3ccco3)c3nc4ccccc4nc32)c(OC)c1 | 0.913% |
| COc1ccc(OC)c(N)c1.Cl | 20.5% |
| O=c1c2ccccc2[nH]c(=S)n1CCN1CCN(Cc2ccccc2)CC1 | -19.8% |

| SMILES | hERG current change (%, negative = inhibition) at 10uM |
| --- | --- |
| COc1ccccc1NC(=O)CN1CCN(c2ccccc2F)CC1 | -18.4% |
| CCOC(=O)c1cnc2ccc(OC)cc2c1NCCN1CCOCC1 | -48.5% |
| O=C(CSc1nnc(CNC(=O)c2ccco2)o1)Nc1nc2ccccc2s1 | 16.1% |
| CCc1ccc(NC(=O)CSc2nc(=O)n(CCCN(C)C)c3c2CCC3)cc1 | -42.3% |
| O=C(COC(=O)C1CC1)Nc1nc(-c2ccc(F)c(F)c2)cs1 | 4.93% |
| COc1ccc(C(=O)C2CCN(CC(=O)Nc3ccc(C)cc3)CC2)cc1 | -53.4% |
| NNC(=O)c1csc(-c2cccc(C(F)(F)F)c2)n1 | -30% |
| CC(C)[C@@H](C(=O)NC1CC1)N1C(=O)N2CCc3c([nH]c4ccccc34)[C@@]2(C)C1=O | -6.45% |
| CC1CC(C)CN(S(=O)(=O)N2CCCC(C(=O)NCCCN3CCCCC3C)C2)C1 (stereo not drawn) | -9.36% |
| CC1=C(C(N)=O)C(c2ccccc2F)n2nc(CCCO)nc2N1 (stereo not drawn) | 20.3% |
| O=[N+]([O-])c1ccc(N=NN(CCO)CCO)cc1 | -75.3% |
| COc1ccc(CNC(=O)CN2CCN(c3ccc(F)cc3)CC2)cc1 | -39.1% |
| O=C(c1cccs1)N1CCCC(N2CCN(c3ccc(F)cc3)CC2)C1 (stereo not drawn) | -65.7% |
| Br.COC(=O)CN1C(C)=Nc2ccc(Br)cc2C1c1ccccc1 (stereo not drawn) | -49.1% |
| CN(c1ccc(C(=O)Nc2cccnc2)cc1)S(=O)(=O)c1ccccc1 | -14.9% |
| C/C=C/c1ccc(OCC(O)CNCC(c2ccc(OC)cc2)N(C)C)c(OC)c1.O=C(O)C(=O)O (stereo not drawn) | -66.5% |
| CN(C(=S)Nc1ccc(Oc2ccccc2)cc1)c1ccc(O)cc1 | -6.93% |
| O=C(Nc1cccnc1)c1ccccc1-c1nc(-c2ccccc2F)no1 | -16.4% |
| CN(C(=O)COC(=O)c1cc(S(=O)(=O)N2CCCCC2)ccc1N1CCOCC1)C1CCS(=O)(=O)C1 (stereo not drawn) | -6.63% |
| CCOC(=O)C1C(c2cccc(F)c2)NC(=S)NC1(O)C(F)(F)F (stereo not drawn) | -14.4% |
| Cc1ccc(/C=C/C(=O)N2CCN(c3ccc(F)cc3)CC2)o1 | -15.8% |

| SMILES | hERG current change (%, negative = inhibition) at 10uM |
| --- | --- |
| CN(C)CCCN(C(=O)c1ccco1)c1nc(-c2ccc(Cl)cc2)cs1.Cl | -72.5% |
| CC(=O)c1c(C)[nH]c(C(=O)COc2cc(C)ccc2C(C)C)c1C | 14.1% |
| CCOC(=O)c1c(C)n(CC(O)CN(C)C)c2cc(Br)c(OC)cc12.Cl (stereo not drawn) | -51.5% |
| Cc1ccc(C(=O)OCC(=O)NNC(=O)COc2ccc(Cl)cc2)c(O)c1 | -2.08% |
| O=C1NC(=O)C(=Cc2csc3ccccc23)C(=O)N1 | 7.68% |
| Cc1ccc(OCc2nnc(SCC(=O)c3ccccc3)n2Cc2ccco2)cc1 | -47.1% |
| Cc1ccccc1CCNCc1cc2cccc(C)c2[nH]c1=O | -52.2% |
| O=S(=O)(NC1CCSc2ccccc21)c1ccc(Cl)nc1 (stereo not drawn) | -18.1% |
| COc1ccc(N2CCN(CC(=O)NCc3ccc(Cl)cc3)CC2)cc1 | -55.7% |
| C[C@@H]1CC[C@]2(O[C@H](CCO)C[C@@H](O)[C@@H]2O)O1 | 0.536% |
| CC(=O)c1ccc(NC(=O)CSc2nnc3ccc(-c4ccccn4)nn23)cc1 | -10.5% |
| Cc1cc(NC(=O)CSc2ccccn2)no1 | 11.3% |
| COc1cccc(NC(=O)c2ccccc2-c2ccccc2C(=O)O)c1 | 10.1% |
| COC(=O)CCC(=O)Nc1ccccc1C(N)=O | 23.1% |
| COc1ccc(Cl)cc1N1Cc2ccccc2C1 | -3.46% |
| Clc1ccc(-c2csc(N/N=C/c3cccnc3)n2)c(Cl)c1 | -11.9% |
| CCOc1ccc(NC(=O)CN(C)C(=O)Cn2cnc3c2c(=O)n(C)c(=O)n3C)cc1OCC | 5.62% |
| CCOC(=O)CNC(=O)N1CCC(CCOc2ccccc2)(C(=O)OCC)CC1 | 1.83% |
| COc1ccc(S(=O)(=O)N2CCC(C(=O)NCCC(=O)NCc3ccncc3)CC2)cc1 | 11% |
| Nc1c(C(=O)NCc2ccco2)nnn1-c1ccccc1 | 2.52% |
| O=C(/C=C/c1ccco1)Nc1sc2c(c1C(=O)O)CCC2 | -2.95% |
